Assay results published in PubChem BioAssay.
Records with an inconclusive call do not appear. Active and inactive are the calls of the source.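 How the source made its calls, unless noted: active means viability at or under a set limit in both replicates, limit being median viability minus 3 SD (cut at about 48% in these data, passing the limit was not always enough); inconclusive means at or under the limit in just one replicate; inactive means at or above the limit in both replicates.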

Columns and labels:
[1] = Her2 expression decrease, cell viability multiplex – SKBR3 breast tumor cells, AlphaScreen, ATP viability, primary screen (AID 461;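 active means Her2 level under about 52% in both replicate screens, with viability over 70% of control, limit read from the data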;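 on Her2 level: lower value means less Her2 protein in the cells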;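 on viability: percent of carrier control wells set as 100% viability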); conditions: SKBR3 Her2 protein level, 18-24 h, measured here: SKBR3 viability, ATP luminescence, at 10 µM
[2] = target: Receptor tyrosine-protein kinase erbB-2 (Homo sapiens) (UniProt P04626); assay: as above; conditions: 18-24 h, at 10 µM, stronger effect = lower value
[3] = reduced viability of SK-BR-3 breast cancer cells – cell-based, 24 h, human, pilot screen (AID 572;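 active means viability at or below 10% of carrier control in both of two separate runs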;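 further: compound exposure lasted between 18 and 24 h rather than exactly 24 h; 100% = carrier-treated control wells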); conditions: SK-BR-3 viability, CellTiter-Glo luminescence, at 10 µM, stronger effect = lower value
[4] = H69AR cell proliferation blockers – human, duplicate replicates, primary screen (AID 580); conditions: H69AR lung tumor cells viability, ATP luminescence, 72 h; at 10 µM; stronger effect = lower value;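 further: 100% = mean luminescence of untreated wells and 0% = no signal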
[5] = MRP1 drug-resistance reversers in H69AR cells – cell-based, doxorubicin co-treatment, pilot screen (AID 601;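 active means viability loss from added drug above about 55%, and viability with drug at most 40%, in both replicates, limit read from the data, passing the limit was not always enough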); conditions: CellTiter-Glo, 72 h, at 10 µM; for differential viability (reversal): stronger effect = higher value
[6] = yeast transport mutant growth inhibition pilot in 384-well plates, post-Golgi transport modulator project (AID 636; in the data active means inhibition above about 31%); conditions: absorbance 615 nm, about 18 h, stronger effect = higher value
[7] = growth suppression of yeast trafficking mutant, preliminary HTS, modulators of trafficking downstream of Golgi apparatus project, 1536-format plate, OD 615 nm (AID 637; in the data active means inhibition above about 30%); conditions: yeast transport mutant growth, absorbance 615 nm, 18 h; stronger effect = higher value
[8] = S. cerevisiae growth inhibition in permissive medium (OD615), pilot counter-assay for S. cerevisiae lifespan shortening project, permissive growth control (AID 705;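 active means growth inhibition above 25% in both replicates, a cutoff set 3 SD above the mean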); conditions: OD615, 24 h, at 10 µM, stronger effect = higher value
[9] = S. cerevisiae growth inhibition in restrictive medium, OD615, pilot screen, restrictive growth control, yeast lifespan reduction project (AID 706;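 active means growth inhibition above a set limit, 3 SD over mean compound inhibition, in both replicates, cut at about 43% in these data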;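 further: modified DeaD lifespan yeast strain shifted to restrictive glucose medium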); conditions: OD615, 48 h, at 10 µM, stronger effect = higher value
[10] = doxorubicin toxicity protection in MRP-1 cells – H69AR cells, CellTiter-Glo, duplicate, MRP-1 activator project, pilot screen (AID 807;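 active means viability increase at or above a cutoff of the median across tested compounds plus 3 SD, cut at about 8.5% in these data, passing the limit was not always enough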;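 further: compound pretreatment 18-22 h then 72 h combined with doxorubicin; 0% = doxorubicin alone and 100% = vehicle without doxorubicin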); conditions: H69AR viability with doxorubicin, CellTiter-Glo luminescence; at 10 µM; stronger effect = higher value
[11] = viability of HCT116 without oncogenic beta-catenin – human colon tumor cells, pilot screen (AID 823;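 active means cell viability at or below a set limit in both duplicate runs, the limit being the all-compound median minus 4 SD, cut at about 23% in these data, passing the limit was not always enough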;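 further: 0% = wells killed by 20 µM Hyamine and 100% = untreated DMSO cell wells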); conditions: HCT116 beta-catenin knockout viability, CellTiter-Glo, 60 h; at 10 µM; stronger effect = lower value
[12] = viability of PTEN-null HCT116 cells – cell-based, HCT116 clonal line, CellTiter-Glo, pilot screen (AID 824;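 active means viability at or below 27.92% in each of two runs, the all-compound median minus 4 SD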;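 further: 0% = 20 µM Hyamine control and 100% = vehicle cell control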); conditions: HCT116 PTEN-deleted viability, 60 h, at 10 µM, stronger effect = lower value
[13] = RAM pathway blockade in budding yeast – dse1pr::URA3 reporter, 5-FOA selection, pilot screen (AID 869;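 active means inhibition over a set limit, the all-compound mean plus 3 SD, in both replicate runs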;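 further: 0% = DMSO wells with no growth and 100% = 10 µM 1-NA-PP1 with full growth; RAM network block rescues cells from 5-FOA so hits raise OD615 growth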); conditions: S. cerevisiae dse1pr::URA3 5-FOA growth, OD615, 2 d; at 10 µM; stronger effect = higher value; strain carries analog-sensitive mutant Cbk1 kinase
[14] = RAM signaling pathway blockade in yeast – S. cerevisiae, Pdr1DBD-CYC8 efflux-inhibited sensitized strain, primary screen (AID 1298;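 active means RAM network inhibition above 8.4% in each of two replicates, 3 SD over the compound average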;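 further: 0% = DMSO untreated cells without growth and 100% = 10 µM 1-NA-PP1 full growth; higher means more yeast growth rescued from 5-FOA killing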); conditions: S. cerevisiae cbk1-as DSE1-URA3 strain, 5-FOA growth OD615, 2 d; at 50 µM; stronger effect = higher value
[15] = HUVEC growth inhibition – cell-based, human, primary screen (AID 575;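 active means viability at or below 30% in both replicate assays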;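 further: 100% = median of untreated cell wells with 0.1% DMSO on each plate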); conditions: HUVEC proliferation, CellTiter-Glo luminescence, 72 h; at 10 µM; stronger effect = lower value
[16] = H69AR cells + 2 uM doxorubicin, measured here: viability with 2 uM doxorubicin, stronger effect = lower value
[17] = H69AR cells, compound alone cytotoxicity

Sequence of Receptor tyrosine-protein kinase erbB-2 (Homo sapiens) (P04626 whole entry, looked up): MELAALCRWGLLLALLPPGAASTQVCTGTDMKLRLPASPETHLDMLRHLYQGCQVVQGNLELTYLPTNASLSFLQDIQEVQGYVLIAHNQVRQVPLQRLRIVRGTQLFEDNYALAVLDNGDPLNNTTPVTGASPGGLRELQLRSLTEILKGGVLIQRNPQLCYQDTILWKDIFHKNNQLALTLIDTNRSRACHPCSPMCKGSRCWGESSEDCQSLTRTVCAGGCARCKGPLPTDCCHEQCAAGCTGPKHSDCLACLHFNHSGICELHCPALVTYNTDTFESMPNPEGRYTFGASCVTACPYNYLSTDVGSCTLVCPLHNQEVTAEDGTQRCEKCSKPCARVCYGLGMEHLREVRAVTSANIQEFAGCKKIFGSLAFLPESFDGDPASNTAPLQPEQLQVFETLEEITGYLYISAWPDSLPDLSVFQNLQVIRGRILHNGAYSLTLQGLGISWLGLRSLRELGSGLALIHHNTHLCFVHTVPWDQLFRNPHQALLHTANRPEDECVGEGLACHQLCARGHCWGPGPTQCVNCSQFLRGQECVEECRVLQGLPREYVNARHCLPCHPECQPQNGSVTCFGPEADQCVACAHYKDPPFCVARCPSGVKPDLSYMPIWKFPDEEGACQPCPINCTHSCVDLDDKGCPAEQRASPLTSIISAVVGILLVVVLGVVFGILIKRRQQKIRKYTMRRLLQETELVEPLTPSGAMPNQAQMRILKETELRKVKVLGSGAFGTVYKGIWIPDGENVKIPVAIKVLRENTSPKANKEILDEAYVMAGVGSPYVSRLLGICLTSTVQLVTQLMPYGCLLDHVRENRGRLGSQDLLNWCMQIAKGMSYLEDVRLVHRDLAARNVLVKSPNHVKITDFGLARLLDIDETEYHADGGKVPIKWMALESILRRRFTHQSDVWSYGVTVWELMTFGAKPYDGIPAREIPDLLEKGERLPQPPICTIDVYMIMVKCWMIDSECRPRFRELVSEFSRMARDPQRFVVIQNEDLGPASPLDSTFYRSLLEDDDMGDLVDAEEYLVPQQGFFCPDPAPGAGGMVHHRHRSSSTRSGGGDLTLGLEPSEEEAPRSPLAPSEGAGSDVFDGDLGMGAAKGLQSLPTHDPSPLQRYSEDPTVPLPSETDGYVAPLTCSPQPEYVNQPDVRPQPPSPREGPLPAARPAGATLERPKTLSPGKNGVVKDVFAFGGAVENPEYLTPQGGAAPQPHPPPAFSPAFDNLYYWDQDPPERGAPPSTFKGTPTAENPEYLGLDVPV

| Structure (SMILES) | viability [1] | Her2 level [2] | viability [3] | viability [4] | differential viability (reversal) ([5]; H69AR cells + 2 uM doxorubicin) | viability [5, 16] | viability [5, 17] | inhibition [6] | inhibition [7] | growth inhibition [8] | growth inhibition [9] | viability increase [10] | viability [11] | viability [12] | inhibition [13] | RAM network inhibition [14] | viability [15] |
| --- | --- | --- | --- | --- | --- | --- | --- | --- | --- | --- | --- | --- | --- | --- | --- | --- | --- |
| CC(=O)n1cc(-c2ccncc2)c2ccccc21 | 94% | 108% (inactive) | 94% (inactive) | 85.3% (inactive) | 6.14% (inactive) | 79.2% | 85.3% | -7.2% (inactive) | -3% (inactive) | -5.77% (inactive) | -1.47% (inactive) | -3.7% (inactive) | 86.7% (inactive) | 82.6% (inactive) | 0.135% (inactive) | 0.27% (inactive) |  |
| O=C(/C=C/N1CCOCC1)c1ccc(-c2ccccc2)cc1 |  |  | 104% (inactive) | 89.5% (inactive) | 7.73% (inactive) | 81.8% | 89.5% | -5.07% (inactive) | -2% (inactive) | 99.4% (active) | 100% (active) | -1.77% (inactive) | 88.4% (inactive) | 80.6% (inactive) | -0.475% (inactive) | -1.36% (inactive) | 81.8% (inactive) |
| COc1ccc(N2CCN(C(=O)CSc3ccccc3)CC2)cc1 |  |  | 113% (inactive) | 95.5% (inactive) | 12.5% (inactive) | 83% | 95.5% | -8.13% (inactive) | -2.18% (inactive) | 3.53% (inactive) | 11.6% (inactive) | -3.92% (inactive) | 93.2% (inactive) | 85.9% (inactive) | 1.16% (inactive) | 3.22% (inactive) | 103% (inactive) |
| COc1cc(-c2nc(-c3ccncc3)no2)cc(OC)c1OC |  |  | 100% (inactive) | 89.1% (inactive) | 1.12% (inactive) | 88% | 89.1% | -5.87% (inactive) | -2.18% (inactive) | -1.17% (inactive) | 11.1% (inactive) | -2.77% (inactive) | 103% (inactive) | 99.3% (inactive) | 2.17% (inactive) | 3.72% (inactive) | 101% (inactive) |
| CCOC(=O)c1ccc(N=c2sc(C(=O)OC)cc(=O)n2Cc2ccco2)cc1 | 110% | -1.5% (active) | 110% (inactive) | 1.51% (active) | 0.27% (inactive) | 1.24% | 1.51% | -3.21% (inactive) | -1.33% (inactive) | -11.7% (inactive) | -2.14% (inactive) | -8.48% (inactive) | 5.04% (active) | 1.63% (active) | 1.42% (inactive) | 7.3% (inactive) |  |
| Cc1cccc(N(CC(=O)N2CCCC2)S(=O)(=O)c2ccccc2)c1C |  |  | 106% (inactive) | 88.5% (inactive) | -0.32% (inactive) | 88.8% | 88.5% | -2.27% (inactive) | 1.82% (inactive) | -1.1% (inactive) | 4.24% (inactive) | -1.18% (inactive) | 93.9% (inactive) | 93.6% (inactive) | 2.05% (inactive) | 3.22% (inactive) | 112% (inactive) |
| COC(=O)c1cc(-c2ccccc2)sc1NC(=O)c1cc(C)on1 |  |  | 121% (inactive) | 95.9% (inactive) | 5.14% (inactive) | 90.8% | 95.9% | -4.38% (inactive) | -6.45% (inactive) | -0.31% (inactive) | -11.1% (inactive) | -2.24% (inactive) | 93.7% (inactive) | 84.2% (inactive) | 1.4% (inactive) | 2.94% (inactive) | 96.6% (inactive) |
| CN(C)c1ccc(NC(=O)Cn2cc3c(n2)CCCC3)cc1 | 77.5% | 67% (inactive) | 77.5% (inactive) | 74% (inactive) | -10.1% (inactive) | 84.1% | 74% | -4.13% (inactive) | -5% (inactive) | 11.9% (inactive) | 13.9% (inactive) | -2.45% (inactive) | 64.2% (inactive) | 62% (inactive) | 2% (inactive) | 1.84% (inactive) |  |
| Cc1cc(=O)oc2c1ccc1oc(/C(=N/O)c3ccccc3)c(C)c12 | 84% | 112% (inactive) | 84% (inactive) | 74.5% (inactive) | -17.2% (inactive) | 91.7% | 74.5% | 8.46% (inactive) | 17.2% (inactive) | -11% (inactive) | 10.6% (inactive) | 5.23% (inactive) | 80.8% (inactive) | 65.4% (inactive) | 0.035% (inactive) | 9.44% (inactive) |  |
| COc1ccc(C2C(C(=O)Nc3cccnc3)=C(C)Nc3nc(-c4cccs4)nn32)cc1OC (stereo not given) | 59% | 94.5% (inactive) |  | 87.8% (inactive) | 12.1% (inactive) | 75.7% | 87.8% | 1.2% (inactive) | -6.17% (inactive) | -9.82% (inactive) | -8.04% (inactive) | -1.12% (inactive) | 106% (inactive) | 95.6% (inactive) | -0.09% (inactive) | -1.11% (inactive) | 90.5% (inactive) |
